Data from PubChem BioAssay (Tox21).
Inconclusive results are not listed. Entries that show only a call come without a potency. The source holds several records for some structures; these can differ, active in one and inactive in another. The source made the active and inactive calls. Unless noted, calls follow the shape of the full dose curve.

Tests used:
[1] = Nuclear factor erythroid 2-related factor 2/antioxidant responsive element (Nrf2/ARE) small molecule agonists: qHTS cell viability counter screen in human keratinocytes (AID 1919968; active = well fitted curve in the direction sought with a large enough effect in the repeat runs; an effect the other way counts as inactive or inconclusive; also: nearly all actives have a fitted effect of over 55% in size)
Method in brief: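 Seed 1,500 KeratinoSens cells per well, then incubate 5 h at 37 C/5% CO2. Add compounds in DMSO and incubate 23 h. Add CellTiter-Fluor, wait 1 h and read fluorescence.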

[2] = Nuclear factor erythroid 2-related factor 2/antioxidant responsive element (Nrf2/ARE) small molecule agonists: luciferase reporter gene qHTS assay in human keratinocytes (AID 1919969); also: nearly all actives have a fitted effect of over 35% in size
[3] = biological target: Gonadotropin-releasing hormone receptor (Homo sapiens) (UniProt P30968); experiment: Human gonadotropin-releasing hormone receptor (GnRHR) small molecule agonists, calcium flux assay in GnRHR-HEK293 cells (AID 1920063); also: nearly all actives have a fitted effect of over 35% in size
Method in brief: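 Cells: HEK293 stably expressing human GnRHR. Steps: overnight (18 h) culture, 1 h calcium dye loading at 37 C, compound addition, kinetic fluorescence read at 480/540 nm. Each compound tested at 15 concentrations in triplicate.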

[4] = biological target: KiSS-1 receptor (Homo sapiens) (UniProt Q969F8); experiment: Human kisspeptin (KISS1R) small molecule agonists, calcium flux assay in KISS1R-HEK293 cells (AID 1920064; active = well fitted curve in the direction sought with a large enough effect in the repeat runs; an effect the other way counts as inactive or inconclusive)
Method in brief: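 Cells plated and incubated 18 h; dye added, 1 h at 37 C; compounds in DMSO pinned in; signal read at 480/540 nm every second for 3 min. Each compound tested at 15 concentrations in triplicate.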

[5] = G protein-coupled receptor (GPCR) small molecule agonists, calcium flux assay: HEK293 wild type cell line counter screen (AID 1920065)
Method in brief: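 Counter-screen of the Tox21 10K library for non-specific calcium release: dye-loaded cells received compounds in DMSO and were monitored by kinetic fluorescence (480/540 nm, 3 min). Fifteen concentrations, run in triplicate.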

[6] = p53 small molecule agonists, cell-based qHTS assay with human liver microsomes (AID 1963577);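 also: p53 response element beta-lactamase reporter cells with liver microsomes plus NADPH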
Method in brief: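 In this qHTS, p53 response-element beta-lactamase cells receive test compound together with a microsome/NADPH activating system (0.5 mg/mL final each) and are incubated 16 h at 37 C before LiveBLAzer fluorescence detection.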

[7] = p53 small molecule agonists, cell-based qHTS assay with rat liver microsomes (AID 1963578)
Method in brief: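 Agonist mode in p53RE-bla reporter cells, with compounds co-incubated 16 h at 37 C alongside 0.5 mg/mL rat liver microsomes and 0.5 mg/mL NADPH (final), followed by a 2 h LiveBLAzer detection step.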

[8] = p53 small molecule agonists, cell-based qHTS assay with human liver microsomes: qHTS cell viability counter screen (AID 1963579); also: nearly all actives have a fitted effect of over 45% in size
Method in brief: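 Metabolically activated exposure: compounds, human liver microsomes and NADPH (0.5 mg/mL final apiece) were added to p53RE-bla cells seeded 5 h earlier, left 16 h at 37 C, and then assessed for viability by CellTiter-Glo luminescence.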

[9] = p53 small molecule agonists, cell-based qHTS assay with rat liver microsomes: qHTS cell viability counter screen (AID 1963580); also: nearly all actives have a fitted effect of over 45% in size
Method in brief: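 p53RE-bla HCT-116 cells (4,000/well) rested 5 h at 37 C, then given Tox21 compounds in DMSO with rat liver microsomes (0.5 mg/mL final) plus NADPH (0.5 mg/mL final) for 16 h at 37 C. Viability read by CellTiter-Glo luminescence after 30 min at room temperature.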

[10] = biological target: 5-hydroxytryptamine receptor 2A (Homo sapiens) (UniProt P28223); experiment: 5-hydroxytryptamine receptor 2A (HTR2A) small molecule agonists, cell-based qHTS assay (AID 1963587); also: nearly all actives have a fitted effect of over 30% in size; also: potency is read from the fitted curve at half-maximal effect
Method in brief: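 HTR2A-CHO cells, plated 18 h at 37 C/5% CO2, dye-loaded 1 h at 37 C; compounds in DMSO added by pin tool (agonist mode). Intracellular calcium flux read as kinetic fluorescence on FDSS over 2 min at 1 s intervals.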

[11] = biological target: Muscarinic acetylcholine receptor M1 (Homo sapiens) (UniProt P11229); experiment: Cholinergic receptor muscarinic 1 (CHRM1) small molecule antagonists, cell-based qHTS assay (AID 1963588); also: nearly all actives have a fitted effect of over 40% in size
Method in brief: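 CHRM1-CHO calcium-flux assay, antagonist mode. Cells were seeded 18 h, dye-loaded 1 h at 37 C and given compound for 5 min at RT, then acetylcholine was added at 50nM. FDSS fluorescence was read 3 min; 15 concentrations, three runs.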

[12] = biological target: Muscarinic acetylcholine receptor M1 (Homo sapiens) (UniProt P11229); experiment: Cholinergic receptor muscarinic 1 (CHRM1) small molecule agonists, cell-based qHTS assay (AID 1963589); also: nearly all actives have a fitted effect of over 35% in size
Method in brief: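 Agonist-mode qHTS in CHO cells stably carrying human muscarinic M1. Intracellular calcium is tracked by fluorescence every second after compound transfer; each compound runs at 15 concentrations in three independent runs.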

[13] = cAMP Responsive Elements (CRE) small molecule agonists, cell-based qHTS assay (AID 1963590)
Method in brief: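 Agonist mode qHTS in CRE-bla HEK 293T cells: compounds dosed from DMSO for 3 h at 37 C/5% CO2, followed by LiveBLAzer B/G FRET substrate for 2 h at room temperature.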

[14] = cAMP Responsive Elements (CRE) small molecule antagonists, cell-based qHTS assay (AID 1963591; active = well fitted inhibition curve with a large enough effect in the signal ratio in the repeat runs, not every such curve was filed as active; the % refers to the signal ratio)
Method in brief: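 Antagonist mode: test compounds are co-incubated with the adenylyl cyclase activator NKH477 (0.25 uM final) on CRE-bla HEK293T cells for 3 h at 37 °C, followed by LiveBLAzer substrate loading.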

[15] = biological target: Beta-2 adrenergic receptor (Homo sapiens) (UniProt P07550); experiment: Adrenergic beta2 receptor (ADRB2) small molecule antagonists, cell-based qHTS assay (AID 1963592); also: series mostly up to about 92 µM; nearly all actives have a fitted effect of over 50% in size
Method in brief: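 Cells (CHO, stable ADRB2 overexpression) incubated 18-20hr at 37C; compounds added from DMSO; agonist mix (1nM isoproterenol, 100uM IBMX, 25uM Ro-20-1724) added; 0.5hr RT; d2-cAMP and anti-cAMP-cryptate added; 1hr RT; 665/615 nm read.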

[16] = biological target: Beta-2 adrenergic receptor (Homo sapiens) (UniProt P07550); experiment: Adrenergic beta2 receptor (ADRB2) small molecule agonists, cell-based qHTS assay (AID 1963593);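 also: CHO cells stably overexpressing human ADRB2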
Method in brief: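 CHO cells stably over-expressing ADRB2 were plated overnight at 37C, then dosed with compounds plus a stimulation mix containing 100uM IBMX and 25uM Ro-20-1724 for 0.5hr at room temperature. cAMP was measured by HTRF competition, 1hr.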

[17] = biological target: D(2) dopamine receptor (Homo sapiens) (UniProt P14416); experiment: Dopamine D2 receptor (DRD2) small molecule agonists, cell-based qHTS assay (AID 1963594); also: nearly all actives have a fitted effect of over 35% in size
Method in brief: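 HEK293 cells stably expressing DRD2 were cultured 24 h at 37 C, then given Ro20-1724 (0.1 mM final) and compounds for 10 min at room temperature. NKH477 (200nM) was then added for 30 min. cAMP was read by HTRF.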

[18] = biological target: D(2) dopamine receptor (Homo sapiens) (UniProt P14416); experiment: Dopamine D2 receptor (DRD2) small molecule antagonists, cell-based qHTS assay (AID 1963595; active = well fitted inhibition curve with a large enough effect in the signal ratio in the repeat runs, with a control signal flat; the % refers to the signal ratio)
Method in brief: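 HEK293 cells stably expressing DRD2, preincubated with 0.1 mM Ro20-1724 and compounds 10 min, were stimulated with 200 nM NKH477 plus 12 nM quinpirole for 30 min at room temperature; cAMP measured by HTRF (665/620 nm).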

[19] = p53 small molecule agonists, cell-based qHTS assay: qHTS cell viability counter screen (AID 1963581); also: nearly all actives have a fitted effect of over 45% in size
Method in brief: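 Cells: HCT-116 with p53 response element-driven beta-lactamase. Treatment: 16 h, 37 C, compounds in DMSO. Read: CellTiter-Glo luminescence after 30 min RT.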

[20] = p53 small molecule agonists, cell-based qHTS assay (AID 1963582; active = well fitted activation curve with a large enough effect in the signal ratio in the repeat runs, not every such curve was filed as active; the % refers to the signal ratio)
Method in brief: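 Quantitative HTS in p53RE-bla cells: after a 5 h settling period, compounds delivered in DMSO were left on cells for 16 h at 37 C, and reporter induction was measured as fluorescence following 2 h substrate loading.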

Muscarinic acetylcholine receptor M1 (Homo sapiens), sequence (P11229 whole entry, looked up): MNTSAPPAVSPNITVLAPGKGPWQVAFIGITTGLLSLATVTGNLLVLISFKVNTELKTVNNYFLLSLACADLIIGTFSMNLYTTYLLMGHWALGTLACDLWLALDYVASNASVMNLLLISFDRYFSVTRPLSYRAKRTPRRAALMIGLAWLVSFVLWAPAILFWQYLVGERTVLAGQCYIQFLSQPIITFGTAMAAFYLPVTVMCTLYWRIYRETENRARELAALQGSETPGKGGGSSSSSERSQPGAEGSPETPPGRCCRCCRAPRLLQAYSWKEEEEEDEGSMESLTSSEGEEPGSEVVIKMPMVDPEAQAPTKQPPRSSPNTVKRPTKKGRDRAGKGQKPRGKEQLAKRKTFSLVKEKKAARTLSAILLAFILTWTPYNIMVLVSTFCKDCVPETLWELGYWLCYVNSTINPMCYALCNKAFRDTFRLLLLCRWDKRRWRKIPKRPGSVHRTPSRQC
5-hydroxytryptamine receptor 2A (Homo sapiens), sequence (P28223 whole entry, looked up): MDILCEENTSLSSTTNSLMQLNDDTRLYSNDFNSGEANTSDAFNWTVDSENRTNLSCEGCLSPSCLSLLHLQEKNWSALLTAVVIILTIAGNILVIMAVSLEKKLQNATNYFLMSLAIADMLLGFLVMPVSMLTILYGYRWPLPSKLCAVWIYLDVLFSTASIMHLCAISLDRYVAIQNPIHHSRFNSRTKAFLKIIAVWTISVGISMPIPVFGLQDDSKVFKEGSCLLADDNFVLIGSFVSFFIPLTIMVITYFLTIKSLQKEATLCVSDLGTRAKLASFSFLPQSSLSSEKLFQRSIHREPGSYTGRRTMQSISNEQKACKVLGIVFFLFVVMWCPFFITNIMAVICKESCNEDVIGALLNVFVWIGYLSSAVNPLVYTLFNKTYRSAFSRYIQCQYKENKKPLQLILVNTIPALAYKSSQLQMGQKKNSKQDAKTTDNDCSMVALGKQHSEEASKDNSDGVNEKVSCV
KiSS-1 receptor (Homo sapiens), sequence (Q969F8 whole entry, looked up): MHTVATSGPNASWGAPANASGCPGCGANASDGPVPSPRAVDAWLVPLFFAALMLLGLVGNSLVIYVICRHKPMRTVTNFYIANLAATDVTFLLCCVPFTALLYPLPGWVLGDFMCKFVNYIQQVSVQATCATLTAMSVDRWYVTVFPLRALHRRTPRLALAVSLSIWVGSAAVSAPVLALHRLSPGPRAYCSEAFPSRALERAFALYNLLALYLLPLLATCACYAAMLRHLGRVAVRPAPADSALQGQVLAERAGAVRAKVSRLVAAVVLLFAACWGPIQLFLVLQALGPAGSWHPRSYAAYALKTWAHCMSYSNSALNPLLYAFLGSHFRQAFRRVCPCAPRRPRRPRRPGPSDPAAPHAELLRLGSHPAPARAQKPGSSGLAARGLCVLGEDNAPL
Beta-2 adrenergic receptor (Homo sapiens), sequence (P07550 whole entry, looked up): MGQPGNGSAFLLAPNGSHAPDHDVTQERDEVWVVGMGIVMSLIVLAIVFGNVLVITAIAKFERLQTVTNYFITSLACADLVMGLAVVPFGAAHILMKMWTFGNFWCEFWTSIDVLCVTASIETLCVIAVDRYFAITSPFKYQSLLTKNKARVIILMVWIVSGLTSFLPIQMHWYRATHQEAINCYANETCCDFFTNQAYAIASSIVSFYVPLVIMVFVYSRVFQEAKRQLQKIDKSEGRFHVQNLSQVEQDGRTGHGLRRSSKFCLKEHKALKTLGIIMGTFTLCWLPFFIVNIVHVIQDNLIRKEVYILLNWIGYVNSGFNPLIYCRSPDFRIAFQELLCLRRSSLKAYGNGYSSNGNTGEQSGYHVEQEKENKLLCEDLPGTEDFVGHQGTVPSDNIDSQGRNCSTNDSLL
Gonadotropin-releasing hormone receptor (Homo sapiens), sequence (P30968 whole entry, looked up): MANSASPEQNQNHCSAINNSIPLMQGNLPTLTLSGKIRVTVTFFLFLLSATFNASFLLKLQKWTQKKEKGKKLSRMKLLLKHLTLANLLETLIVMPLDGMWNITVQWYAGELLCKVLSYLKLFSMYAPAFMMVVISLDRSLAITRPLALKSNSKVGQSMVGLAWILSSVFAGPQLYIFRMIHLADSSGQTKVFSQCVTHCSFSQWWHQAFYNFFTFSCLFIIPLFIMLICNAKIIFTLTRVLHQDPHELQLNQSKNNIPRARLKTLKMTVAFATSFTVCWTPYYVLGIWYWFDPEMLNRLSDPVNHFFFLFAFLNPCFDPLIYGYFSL
D(2) dopamine receptor (Homo sapiens), sequence (P14416 whole entry, looked up): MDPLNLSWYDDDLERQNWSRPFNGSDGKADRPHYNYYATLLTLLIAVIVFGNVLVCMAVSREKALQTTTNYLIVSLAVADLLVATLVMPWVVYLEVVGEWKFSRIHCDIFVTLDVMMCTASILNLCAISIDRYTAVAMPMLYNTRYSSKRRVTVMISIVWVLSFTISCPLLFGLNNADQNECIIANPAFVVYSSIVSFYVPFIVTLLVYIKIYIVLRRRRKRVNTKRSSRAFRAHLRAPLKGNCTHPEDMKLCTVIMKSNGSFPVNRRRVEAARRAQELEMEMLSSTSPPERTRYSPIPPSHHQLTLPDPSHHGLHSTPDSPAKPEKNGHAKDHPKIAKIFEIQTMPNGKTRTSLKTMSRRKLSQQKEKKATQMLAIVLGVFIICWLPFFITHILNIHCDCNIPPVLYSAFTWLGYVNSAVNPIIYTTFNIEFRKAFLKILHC

Row | Compound | Potency [1] | Potency [2] | Potency [3] | Potency [4] | Potency [5] | Potency [6] | Potency [7] | Potency [8] | Potency [9] | Potency [10] | Potency [11] | Potency [12] | Potency [13] | Potency [14] | Potency [15] | Potency [16] | Potency [17] | Potency [18] | Potency [19] | Potency [20]
1 | CCC(O)OCCCOC (configuration not stated) | inactive | inactive | inactive | inactive | inactive | inactive | inactive | inactive | inactive | inactive | inactive | inactive | inactive | inactive | inactive | inactive | inactive | inactive |  | 
2 | Cc1c(N(C)CS(=O)(=O)O)c(=O)n(-c2ccccc2)n1C | inactive | inactive | inactive | inactive | inactive | inactive | inactive | inactive |  |  |  |  | inactive | inactive | inactive |  | inactive | inactive | inactive | inactive
3 | OCCO | inactive | inactive | inactive | inactive | inactive | inactive | inactive | inactive | inactive |  |  |  |  | inactive | inactive | inactive | inactive | inactive |  | inactive
4 | Nc1ccc(O)c(C(=O)O)c1 | inactive | inactive | inactive | inactive | inactive | inactive | inactive | inactive | inactive | inactive | inactive | inactive | inactive | inactive | inactive |  | inactive |  |  | inactive
5 | OC[C@@H](O)[C@H](O)[C@H](O)[C@@H](O)CO | inactive | inactive | inactive | inactive | inactive | inactive | inactive | inactive | inactive |  |  |  | inactive | inactive | inactive | inactive | inactive | inactive |  | 
6 | Cc1cc(C)nc(NS(=O)(=O)c2ccc(N)cc2)n1 | inactive | inactive | inactive | inactive | inactive | inactive | inactive | inactive | inactive |  |  |  | inactive | inactive | inactive |  | inactive | inactive |  | inactive
7 | C/C=C/C(=O)N(CC)c1ccccc1C | inactive | inactive | inactive | inactive | inactive | inactive | inactive | inactive | inactive |  |  |  | inactive | inactive | inactive |  | inactive |  |  | inactive
8 | CC(C)(C)C1CCC(O)CC1 (configuration not stated) | inactive | inactive | inactive | inactive | inactive | inactive | inactive | inactive |  | inactive | inactive | inactive | inactive | inactive |  |  | inactive | inactive | inactive | inactive
9 | CCCCCCCCCCCO | inactive | inactive | inactive | inactive | inactive | inactive | inactive | inactive | inactive | inactive | inactive | inactive | inactive | inactive | inactive |  | inactive | inactive |  | inactive
10 | CCCCC(CC)COC(=O)/C=C\C(=O)OCC(CC)CCCC (configuration not stated) | inactive | inactive | inactive | inactive | inactive | inactive | inactive | inactive | inactive | inactive | inactive | inactive | inactive | inactive | inactive |  | inactive | inactive |  | 
11 | O=S1(=O)CC=CC1 | inactive | inactive | inactive | inactive | inactive | inactive | inactive | inactive | inactive | 37.6 µM (active) and inactive |  | inactive | inactive |  | inactive | inactive | inactive | inactive |  | inactive
12 | Cc1cccc(Nc2cc(Cl)nc(SCC(=O)O)n2)c1C | inactive | inactive | inactive | inactive | inactive | inactive | inactive | inactive | inactive |  |  |  |  |  | inactive | inactive | inactive | inactive |  | 
13 | C[C@](N)(Cc1ccc(O)c(O)c1)C(=O)O | inactive | inactive | inactive | inactive | inactive | inactive | inactive | inactive | inactive |  |  |  | inactive | inactive | inactive |  | inactive | inactive |  | inactive
14 | FC(F)(F)c1ccc(Cl)c(Cl)c1 | inactive | inactive | inactive | inactive | inactive | inactive | inactive | inactive |  | inactive | inactive | inactive | inactive | inactive | inactive | inactive | inactive | inactive | inactive | inactive
15 | Cc1ccc2ncccc2c1 | inactive | inactive | inactive | inactive | inactive | inactive | inactive | inactive |  | inactive | inactive |  | inactive | inactive |  | inactive | inactive | inactive | inactive | inactive
